FLuc counter – inhibits or activates purified firefly luciferase, miR-21 counter-screen; P08659; Potency, µM (highest dose often 57.5 µM), inactives show top-dose activity change, negative = inhibition, actives largely listed as inhibitors; AID 588342; purified FLuc, Km substrates, luminescence inhibition; 360,000 compounds, 6.9% hits;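 also: plate controls were vehicle for no effect and reference inhibitor for full effect; nearly all actives have a fitted effect of over 55% in size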
Target sequence (P08659 whole entry, looked up): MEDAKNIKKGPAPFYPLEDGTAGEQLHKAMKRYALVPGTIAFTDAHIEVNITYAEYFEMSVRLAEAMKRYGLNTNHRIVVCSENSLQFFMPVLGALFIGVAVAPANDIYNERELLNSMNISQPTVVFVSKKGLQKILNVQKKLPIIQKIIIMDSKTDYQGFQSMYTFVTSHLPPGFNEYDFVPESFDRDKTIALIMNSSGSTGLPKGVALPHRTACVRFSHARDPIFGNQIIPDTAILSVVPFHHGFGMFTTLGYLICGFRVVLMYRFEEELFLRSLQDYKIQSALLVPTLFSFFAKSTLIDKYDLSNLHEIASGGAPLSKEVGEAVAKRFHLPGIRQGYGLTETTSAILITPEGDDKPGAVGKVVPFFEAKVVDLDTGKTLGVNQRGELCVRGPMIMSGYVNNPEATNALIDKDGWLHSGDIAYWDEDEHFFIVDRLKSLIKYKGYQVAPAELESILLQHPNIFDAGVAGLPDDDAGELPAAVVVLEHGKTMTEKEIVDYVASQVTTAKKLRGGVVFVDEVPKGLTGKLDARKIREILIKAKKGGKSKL
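Biochemical qHTS of compounds, final roughly 60 µM downward over six points, against 10 nM purified firefly luciferase using Km concentrations of substrates (10 uM D-luciferin, 10 uM ATP) in Tris acetate pH 7.5 buffer; luminescence output.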
ELG1 genotox – induces genotoxicity in HEK293T cells with luciferase-tagged ELG1 | HEK293T ELG1-luciferase reporter, luminescence, 16 h | Potency, µM (top dose mostly 46 µM), for inactives: at the top dose activity change, positive = activation, actives largely listed as activators | 330,000 compounds, 1.3% hits; also: % of control where 0% means no effect; nearly all actives have a fitted effect of over 60% in size
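Reporter readout depends on ELG1 protein level, which increases with genetic stress. After 16 hr compound exposure at 37 °C, luciferase activity was quantified using ONE-Glo.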
Rab9 promoter act – Rab9 promoter activation. Potency, µM (top dose mostly 9.22 µM), without a hit: at the highest dose activation, negative = inhibition, actives largely listed as activators. Huh7 Rab9 promoter-luciferase reporter, luminescence, 24 h. 320,000 compounds, 2.8% hits; also: % of control where 0% means no effect; nearly all actives have a fitted effect of over 60% in size
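Luciferase signal after 10 min detection reagent at ambient indicates Rab9 promoter upregulation; stably transfected Huh7 cells were treated 24 h with compound in DMSO at 37 °C, 5% CO2.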
SMN2 splice enh – increases expression of the SMN2 splice variant | 210,000 compounds, 2.8% hits | AID 1458 | HEK293 SMN2-luciferase splicing reporter, luminescence, 30-36 h | Potency, µM (doses to about 46.1 µM), for the others: at the highest dose activity change, positive = activation, actives largely listed as activators; also: % of control where 0% means no effect; nearly all actives have a fitted effect of over 55% in size
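HEK293 cells carry an SMN2 […]–luciferase reporter in which exon 7 inclusion puts luciferase in frame. Cells were plated 10-12 h before compound addition, then incubated 30-36 h at 37C. ONE-Glo luminescence was read; sodium butyrate at 4.5 mM final served as control.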
NPC1 prom act – NPC1 promoter activation. Huh7 NPC1 promoter luciferase reporter, 24 h. 320,000 compounds, 2.4% hits. Potency, µM (series often up to 9.22 µM), for the others: at the top dose activation, usual class: activators; also: % of control where 0% means no effect; nearly all actives have a fitted effect of over 60% in size
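Stably transfected Huh7 (NPC1 promoter→luciferase), 1500 cells/well in Opti-MEM + 10% FBS, 2 h settle, then compound 24 h at 37 °C. Luminescence after 10 min with Amplite reagent.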
ELG1 DNA repair – inhibitors of ELG1-dependent DNA repair in HEK293T cells; AID 504467; Potency, µM (series often up to 46.1 µM), without a hit: at the highest dose activity change, negative = inhibition, usual class: inhibitors; HEK293T ELG1-luciferase reporter, luminescence, 16 h; DNA damage induced by 5-fluorouridine; 330,000 compounds, 2.3% hits; also: % is scaled to controls: 0 for no effect and ±100 for the full control effect; nearly all actives have a fitted effect of over 55% in size
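HEK293T cells expressing luciferase-tagged ELG1 (2,000/well) received 5-Fluorouridine plus compound or DMSO for 16 hr at 37 °C. Luciferase was read by ONE-Glo luminescence after 30 min at room temperature.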
* hit, by the source's call; u = inconclusive; x = no result shown; [ ] = remark or other dose. The list is not random: actives were taken first. Their share in the collection is about 9.4%. Calls follow the shape of the dose curve; as a rule, active = well fitted curve in the direction sought with a large enough effect; inconclusive = small, poorly fitted or top-dose-only effect, or another doubt; inactive = no such curve, though single readings can be large; an effect the other way counts as inactive or inconclusive. Potency is read from the fitted curve at half-maximal effect.

SMILES	FLuc counter	ELG1 genotox	Rab9 promoter act	SMN2 splice enh	NPC1 prom act	ELG1 DNA repair
CC(=O)N1c2ccc(S(=O)(=O)NCC3CCC(C(=O)Nc4cc(C)ccc4C)CC3)cc2CC1C (configuration not stated)	-3%	x	x	x	x	x
CCOC(=O)c1ccc2nc(NC(=O)c3ccco3)sc2c1	2.7µM*	u	0.71µM*	2.2µM*	0.89µM*	u
O=C(CCSc1ccccc1)N1CCN(c2ccccc2)CC1	19µM*	u	2.8µM*	22µM*	2.8µM*	u
CCOC(=O)[C@H]1[C@H]2COc3cc(OC)ccc3[C@@H]2N2C(=O)CN(CCc3c[nH]c4ccccc34)C(=O)[C@@]12C	-7%	-1%	1%	x	-2%	-26%
Nc1cccc(-c2nc3ccccc3s2)c1	1.2µM*	3.7µM*	4µM*	57%	3.2µM*	u
CN(C(=O)CC1C(=O)NCCN1Cc1cccc(F)c1F)C1CC(C)(C)NC(C)(C)C1 (configuration not stated)	4%	1%	2%	x	-7%	13%
COc1ccccc1CNS(=O)(=O)c1ccc2c(c1)CC(C)N2C(C)=O (configuration not stated)	-7%	x	x	x	x	x
COc1ccc(N(CC(=O)Nc2cccc(C(C)=O)c2)S(=O)(=O)c2ccccc2)c(OC)c1	-8%	x	x	-8%	x	x
COc1cc(NC(=O)CCc2c(C)nc3nc(-c4cc(OC)cc(OC)c4)nn3c2C)cc(OC)c1	-6%	x	x	0%	x	x
COc1cccc(OC)c1C(=O)Nc1ccc(S(=O)(=O)Nc2nccc(C)n2)cc1	5%	x	x	3%	x	x
CC(O)c1cccc(N=Cc2ccc3ccccc3c2O)c1 (configuration not stated)	27µM*	-2%	2%	x	-6%	-19%
Cc1ccc(NC(=O)C2COc3ccccc3O2)cc1 (configuration not stated)	24µM*	u	3.5µM*	x	2.8µM*	u
CCC(N=c1cc(-c2ccc(OC)c(OC)c2)oc2ccc(C)cc12)C(=O)O (configuration not stated)	-11%	4%	-4%	3%	-1%	u
CCCCCCCc1cc2c(cn1)C(=O)C(C)(OC(C)=O)C(O)=C2Cl (configuration not stated)	x	x	x	6%	x	x
Brc1ccc(-c2cn3c(n2)CCc2ccc4cccnc4c2-3)cc1	13µM*	-5%	4%	-14%	13%	u
Nc1c(C(=O)Nc2ccc3c(c2)OCCO3)nnn1Cc1ccc(F)cc1	u	u	2.2µM*	x	2.5µM*	u
Cc1nn(-c2ccccc2)c(Cl)c1/C=N/NC(=O)c1ccnn1C	2.7µM*	15µM*	2.8µM*	x	1.4µM*	u
CN1C(=O)/C(=C/c2cccc(Cl)c2)Sc2ccc(C(=O)N3CCOCC3)cc21	-16%	-10%	-3%	x	-11%	u
COCCn1c(CN2CCN(c3cccc(Cl)c3)CC2)nc2c1c(=O)n(C)c(=O)n2C	3%	-9%	-21%	-60%	-1%	15µM*
Cc1cc(C(=O)CSc2nc3ccccc3n2CCC#N)c(C)n1Cc1cccs1	u	8.2µM*	u	u	25%	23%
COc1cc(C(=O)COC(=O)c2ccco2)cc(OC)c1OC	x	11%	x	x	x	16%
O=C(O)[C@@H]1[C@@H](C(=O)NCc2ccccn2)[C@@H]2C=C[C@@H]1O2	x	x	x	-7%[9.22 µM]	x	x
O=c1[nH]c(/C=C/c2ccc(Br)cc2)nc2ccccc12	0.17µM*	u	0.4µM*	x	0.32µM*	u
O=S(=O)(Nc1ccc(-c2nc3cccnc3s2)cc1)c1ccc(Cl)s1	19µM*	8.2µM*	u	13µM*	u	u
Cc1ccc(C(O)c2nc3ccccc3n2C(C)C)cc1 (configuration not stated)	-3%	-1%	-3%	-7%	-2%	2%
SMILES	FLuc counter	ELG1 genotox	Rab9 promoter act	SMN2 splice enh	NPC1 prom act	ELG1 DNA repair
COC(=O)c1sc(N/N=C/c2ccc(C(C)C)cc2)nc1C	19µM*	13%	u	x	29%	u
COc1ccc(NC(=O)c2cccc(S(=O)(=O)N3CCCCCC3)c2)cc1	-6%	1%	0%	x	-1%	21µM*
O=C(O)[C@@H]1CCCN(S(=O)(=O)c2cccc3cccnc23)C1	-3%	0%	0%	x	2%	21%
CC(C)(C)c1ccc(C(=O)NCCCNC(=O)c2ccco2)cc1	15µM*	2%	1%	x	-4%	0%
O=C(Nc1ccc(N2CCCC2)c(Cl)c1)c1ccc([N+](=O)[O-])o1	7.6µM*	-18%	u	-53%	u	u
CCOc1cc(C(=O)NCc2ccc3c(c2)CCN3C(=O)CC)cc(OCC)c1OCC	-19%	x	x	-2%	x	x
Cc1c(N=C/C=C/c2ccccc2)c(=O)n(-c2ccccc2)n1C	19µM*	3%	10%	-2%	-3%	14%
O=C(Nc1ccccc1)c1nc[nH]c1C(=O)NCCCCNC(=O)c1[nH]cnc1C(=O)Nc1ccccc1	x	-6%	x	x	x	u
Cn1c(=O)n(C)c2cc(C(N)=O)ccc21	8%[2.3 µM]	9%	1%	22µM*	-2%	u
COc1cccc(OC(=O)c2cc3ccccc3oc2=O)c1	13µM*	11%	-3%	-3%	2%	-27%
Cc1ccccc1CC(=O)N1CCCC(CNC(=O)c2ccc(F)cc2)C1 (configuration not stated)	0%	0%	-1%	x	8%	4%
Cc1ccc(NCc2nc3ccccc3n2C)cc1C	4.8µM*	u	2.8µM*	x	3.5µM*	u
COc1ccc(NC(=O)c2cc(S(=O)(=O)NCCC3=CCCCC3)ccc2F)cc1	3%	x	x	x	x	x
O=C(/C=C/Nc1ccc(Br)cn1)c1cccc(OC(F)F)c1	2.7µM*	u	2.2µM*	x	2.8µM*	u
O=C(CCCC(=O)N/N=C\c1ccccn1)N/N=C\c1ccccn1	5%	0%	1%	x	-3%	3%
CCC(C)OC(=O)c1[nH]c2c(c1C)C(=O)CC(c1ccc(N(C)C)cc1)C2 (configuration not stated)	11µM*	u	3.2µM*	24%	u	u
COc1ccc(-c2noc(CSCC(=O)Nc3cc(OC)c(OC)c(OC)c3)n2)cc1OC	-2%	x	x	x	x	x
CC(=O)Nc1cccc(NC(=O)COc2ccccc2C)c1	15µM*	1%	12%	x	13%	18%
O=C(c1ccco1)N1CCN(C(=O)c2ccc(-c3ccc(Cl)cc3)o2)CC1	17µM*	-7%	9%	x	1%	u
Clc1ccc(SCc2cn3ccccc3n2)cc1	9.5µM*	u	2.5µM*	11µM*	u	u
COc1ccc(C(=O)/C=C/c2ccc(O)cc2)cc1	8.5µM*	7%	3%	x	-3%	9%
Cc1cc(C)c(S(=O)(=O)Nc2ccc(-c3ccc(N4CCCCCC4)nn3)cc2)cc1C	-18%	x	x	x	x	x

From PubChem BioAssay
